Results on 3 compounds are retold here after PubChem BioAssay (NCATS).

Assay [1] addresses Lysosomal acid glucosylceramidase (Homo sapiens) (UniProt P04062). Description: Glucocerebrosidase-p2 (AID 348; in the data active = potency below about 10 µM; also: potency is read from the fitted curve at half-maximal effect). The following applies: purified GBA, blue fluorogenic substrate, 40 min. In short, it runs like this: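 Normal human glucocerebrosidase (0.2 nM) with blue fluorogenic substrate (80 uM final) in citrate/phosphate pH 5.9 with 10mM sodium taurocholate, 0.01% tween-20; 40 min RT, NaOH/glycine stop; fluorescence Ex 365/Em 440; AC50 from a titration from 0.6 nM upwards.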

Assay [2] deals with Cytochrome P450 1A2 (Homo sapiens) (UniProt P05177). As to the kind of experiment: p450-cyp1a2 (AID 410; calls by dose curve; also: potency is read from the fitted curve at half-maximal effect). The method, boiled down:
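O-Demethylation of luciferin 6' methyl ether by human CYP1A2 is monitored as luciferase luminescence. Substrate sits at Km (100uM); enzyme is 20nM. Values are scaled to 57 uM furafylline as maximal inhibition.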

A short description of assay [3]: NFAT Signaling Pathway (AID 444; active = well fitted curve in either direction with a large enough effect, not every such curve was filed as active;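 also: carbachol stimulus at about its EC50 of 1 µM final; % is scaled to controls: 0 for no effect and ±100 for the full control effect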). The following applies: Jurkat NFAT-bla M1, carbachol, beta-lactamase ratio, 5 h; at 7.69 µM (top of the series) unless noted. In short, it runs like this:
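Jurkat cells carrying an NFAT-driven β-lactamase reporter and co-transfected muscarinic M1 receptor were treated with compound plus carbachol (1 uM final, an EC50 level) for 5 h at 37 °C. CCF4 loading followed for 1 h at RT; 460/530 nm ratio gave %activity.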

In assay [4] the target is Glucocorticoid receptor (Homo sapiens) (UniProt P04150). As to the kind of experiment: GR-GFP Redistribution (AID 450;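 active = compounds whose dose series gives a full or clear partial fitted curve of increased nuclear translocation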; also: potency is read from the fitted curve at half-maximal effect). The following applies: U2OS GR-GFP nuclear translocation, laser cytometry, 2 h.
The target is the same in assay [5]. Description: GR-EFC Redistribution (AID 451; calls by dose curve; also: potency is read from the fitted curve at half-maximal effect). The following applies: CHO-K1 GR-EFC translocation, beta-gal luminescence, 2 h. In short, it runs like this:
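CHO-K1 cells stably expressing nuclear-localized β-gal enzyme acceptor and GR fused C-terminally to the enzyme donor fragment; ligand-driven nuclear translocation restores β-gal by complementation. Compounds titrated up to 46 uM final, 2 h at 37 °C; luminescence read.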

In assay [6] the target is Mitogen-activated protein kinase 10 (Mus musculus) (UniProt Q61831). As to the kind of experiment: JNK3 AlphaScreen Assay (AID 530; active = well fitted curve in either direction with a large enough effect, not every such curve was filed as active;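 also: kinase came from lysate of stimulated human HepG2 cells; signal reports phosphorylation of biotinylated GST-cJun 1-79 at Ser73 with 10 µM ATP; % is scaled to controls: 0 for no effect and ±100 for the full control effect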). In short, it runs like this:
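Phosphorylation of biotinylated GST-cJun(1-79) at Ser73 is measured by AlphaScreen proximity luminescence. Enzyme is JNK3 in HepG2 lysates activated with interleukin-1beta and tumor necrosis factor alpha; ATP is 10 uM final.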
Background: In Alpha technology, singlet oxygen from a donor bead excites a nearby acceptor bead.

For assay [7], the target named is 3',5'-cyclic-AMP phosphodiesterase 4B (Homo sapiens) (UniProt Q07343). Description: qHTS Assay for Inhibitors of PDE-IV (AID 607; active = well fitted activation curve with a large enough effect in the main read-out, with a control signal flat, not every such curve was filed as active; also: % of control where 0% means no effect). In short, it runs like this: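 Live HEK293 cells with a modified cyclic nucleotide-gated (CNG) channel report intracellular cAMP via membrane-potential dye fluorescence (ex 535/em 590 nm). Endogenous PDE-IV was targeted. Compounds were tested at up to 22.9 uM final; RO 20-1724 100 uM served as control.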

In assay [8] the target is Cytochrome P450 3A4 (Homo sapiens) (UniProt P08684). Description: qHTS Assay for Activators of Cytochrome P450 3A4 (AID 885). Also: nearly all actives have a fitted effect of over 65% in size. In short, it runs like this:
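Using 20nM recombinant human CYP3A4 in potassium phosphate (200mM), substrate Luciferin-PPXE at 25uM, luminescent luciferin detection followed a 60-min RT NADPH reaction; data scaled to 57 uM ketoconazole.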
Background: qHTS replaces the single test concentration by a dilution series.

The target of assay [9] is Cytochrome P450 2C19 (Homo sapiens) (UniProt P33261). Description: qHTS Assay for Inhibitors and Substrates of Cytochrome P450 2C19 (AID 899). Also: potency is read from the fitted curve at half-maximal effect; nearly all actives have a fitted effect of over 60% in size. The method, boiled down: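 Human CYP2C19 (5nM) with Luciferin-H EGE at 10uM (its KM) in 50mM KPO4 was preincubated with compound for 10 min at 37C. NADPH regeneration started a 60 min 37C reaction. Luciferin was read by luminescence, normalized to 57uM ketoconazole.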

Assay [10] addresses Dual specificity protein kinase CLK4 (Homo sapiens) (UniProt Q9HAZ1). As to the kind of experiment: qHTS Assay for Inhibitors of CDC-like Kinase 4 (ADP-Glo Assay) (AID 1771). Also: potency is read from the fitted curve at half-maximal effect; nearly all actives have a fitted effect of over 70% in size. In short, it runs like this:
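Compounds are pin-transferred onto substrate mix (100 uM RS peptide, 1 uM ATP), then 25 nM Clk4 is added. After 1 hr at room temperature, ADP-Glo reagent runs 45 min, detection reagent 30 min, then luminescence is read.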

Assay [11] shares this target. Description: qHTS Assay for Inhibitors of CDC-like Kinase 4 (ADP-FP Assay) (AID 1795). Also: potency is read from the fitted curve at half-maximal effect; nearly all actives have a fitted effect of over 60% in size. In short, it runs like this: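 Recombinant human Clk4 (6.25 nM) phosphorylated RS repeat peptide (100 uM) with 1 uM ATP in Tris pH 7.5/MgCl2/EGTA/DTT/Triton buffer for one hour. ADP was quantified by Transcreener competitive fluorescence polarization against an ADP calibration curve.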

Assay [12] has as its target Ubiquitin carboxyl-terminal hydrolase 1 (Homo sapiens) (UniProt O94782). As to the kind of experiment: Inhibitors of USP1/UAF1: Pilot qHTS (AID 504865).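 Also: rhodamine fluorescence freed from ubiquitin-rhodamine substrate followed over time; top concentration of the series differs between compounds; % is scaled to controls: 0 for no effect and ±100 for the full control effect; nearly all actives have a fitted effect of over 35% in size.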 The method, boiled down: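 USP1/UAF1 complex (1nM) preincubated with compound 15 min at room temperature, then Ub-Rho substrate (150nM final) added. Fluorescence read kinetically at 480/540 nm, 6 reads every 60 seconds. Buffer: 50mM HEPES pH 7.8, 0.5mM EDTA, 0.1 mg/ml BSA, 1mM TCEP, 0.01% Tween-20.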

Assay [13] addresses Calcium and integrin-binding protein 1 (Homo sapiens) (UniProt Q99828). Description: Primary qHTS for Identification of Calcium Integrin Binding Protein 1 (CIB1) Competitor (AID 1508620).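 Also: GST tagged CIB1 binding a fluorescein labelled alphaIIb integrin peptide tracer; top concentration of the series differs between compounds; % is scaled to controls: 0 for no effect and ±100 for the full control effect.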 In short, it runs like this: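 Fluorescence polarization competition: CIB1-GST (1 uM final) preincubated with compound 15 min at room temperature, then FITC-labeled alphaIIb peptide (100 nM final) added for another 15 min. Polarization read at Ex 480/Em 540.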

Assay [14] is described as follows: Primary qHTS for small molecule stabilizers of the endoplasmic reticulum resident proteome: Secreted ER Calcium Modulated Protein (SERCaMP) assay (AID 1508630). Also: % is scaled to controls: 0 for no effect and ±100 for the full control effect. In short, it runs like this:
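The SH-SY5Y reporter protocol was run at 3 concentrations up to 38.3 uM (primary) or 11 concentrations (follow-up): 16 h compound, 100 nM thapsigargin for 4 h, then extracellular luciferase luminescence.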

Assay [15] in a line: Stat Signaling Pathway (AID 446; active = well fitted curve in either direction with a large enough effect, not every such curve was filed as active). The following applies: ME-180 (cervical carcinoma) SIE beta-lactamase reporter, IL-6 stimulated, 5 h; at 7.69 µM (top of the series) unless noted. The method, boiled down:
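Overnight-plated ME-180 cells bearing a STAT Inducible Element beta-lactamase reporter; 5 h co-exposure to compound and 40 pM IL-6; values normalized to 300 pM IL-6 and 125 nM JAK inhibitor controls.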

The target of assay [16] is Dual specificity protein kinase CLK4 (Homo sapiens) (UniProt Q9HAZ1). As to the kind of experiment: qHTS Assay for Inhibitors of CDC-like Kinase 4 (Kinase-Glo Assay) (AID 1770). Also: potency is read from the fitted curve at half-maximal effect; nearly all actives have a fitted effect of over 65% in size. The method, boiled down: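 Recombinant human Clk4 (25 nM) phosphorylated RS repeat peptide (100 uM) with 1 uM ATP in Tris pH 7.5/MgCl2/EGTA/DTT/Triton buffer for 4.5 h at room temperature. Residual ATP was quantified by Kinase-Glo luciferase luminescence.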

The target in assay [17] is N-terminal Xaa-Pro-Lys N-methyltransferase 1 (Homo sapiens) (UniProt Q9BV86). As to the kind of experiment: Confirmatory qHTS for Inhibitors of N-terminal methyltransferase 1 (NTMT1): MTaseGlo Assay (AID 1645874). Also: potency is read from the fitted curve at half-maximal effect; nearly all actives have a fitted effect of over 65% in size. The method, boiled down: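 Room-temperature NTMT1 reaction, 30 min, with 100 uM SAM and 1 uM SPKRIA substrate; enzyme 125 nM. Read-out: MTase-Glo luminescence, normalized to no-enzyme and DMSO controls.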

Unmarked numbers belong to inactive results. Results filed as inconclusive are left out. Activity calls are given as the source filed them. Unless noted, calls follow the shape of the dose curve; as a rule, active = well fitted curve in the direction sought with a large enough effect; inconclusive = small, poorly fitted or top-dose-only effect, or another doubt; inactive = no such curve, though single readings can be large; an effect the other way counts as inactive or inconclusive. Bounds are passed on as bounds.

Chain of Glucocorticoid receptor (Homo sapiens) (P04150 whole entry, looked up): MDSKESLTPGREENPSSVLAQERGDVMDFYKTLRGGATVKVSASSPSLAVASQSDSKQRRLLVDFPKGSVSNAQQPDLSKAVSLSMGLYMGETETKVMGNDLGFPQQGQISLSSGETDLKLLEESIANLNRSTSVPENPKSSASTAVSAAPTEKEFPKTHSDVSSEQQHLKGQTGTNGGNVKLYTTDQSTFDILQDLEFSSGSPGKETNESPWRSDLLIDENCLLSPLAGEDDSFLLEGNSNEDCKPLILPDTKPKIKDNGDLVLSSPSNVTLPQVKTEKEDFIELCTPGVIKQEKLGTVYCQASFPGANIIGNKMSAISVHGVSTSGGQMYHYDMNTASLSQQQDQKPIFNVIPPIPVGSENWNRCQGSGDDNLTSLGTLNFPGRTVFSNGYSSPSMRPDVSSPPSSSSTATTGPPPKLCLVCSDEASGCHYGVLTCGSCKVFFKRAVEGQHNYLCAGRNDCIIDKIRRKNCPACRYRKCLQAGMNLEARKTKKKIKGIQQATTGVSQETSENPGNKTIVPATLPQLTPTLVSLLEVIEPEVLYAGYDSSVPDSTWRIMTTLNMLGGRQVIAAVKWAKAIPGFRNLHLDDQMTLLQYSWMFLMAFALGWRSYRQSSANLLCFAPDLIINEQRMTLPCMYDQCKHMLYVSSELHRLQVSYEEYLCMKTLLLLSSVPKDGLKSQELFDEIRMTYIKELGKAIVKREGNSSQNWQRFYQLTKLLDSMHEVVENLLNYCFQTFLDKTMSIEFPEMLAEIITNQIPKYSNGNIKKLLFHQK
Chain of Dual specificity protein kinase CLK4 (Homo sapiens) (Q9HAZ1 whole entry, looked up): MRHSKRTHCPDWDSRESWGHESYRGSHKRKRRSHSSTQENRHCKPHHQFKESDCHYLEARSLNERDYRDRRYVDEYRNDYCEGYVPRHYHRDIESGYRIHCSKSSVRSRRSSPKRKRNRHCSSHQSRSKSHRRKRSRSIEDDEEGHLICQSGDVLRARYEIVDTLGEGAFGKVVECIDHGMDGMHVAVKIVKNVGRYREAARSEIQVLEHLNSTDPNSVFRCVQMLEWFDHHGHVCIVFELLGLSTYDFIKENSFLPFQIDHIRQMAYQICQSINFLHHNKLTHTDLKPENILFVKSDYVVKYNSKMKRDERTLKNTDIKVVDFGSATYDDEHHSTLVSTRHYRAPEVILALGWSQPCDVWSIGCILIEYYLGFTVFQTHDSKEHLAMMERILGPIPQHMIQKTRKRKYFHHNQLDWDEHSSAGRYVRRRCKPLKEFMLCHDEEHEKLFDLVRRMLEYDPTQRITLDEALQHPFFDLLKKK
Chain of Calcium and integrin-binding protein 1 (Homo sapiens) (Q99828 whole entry, looked up): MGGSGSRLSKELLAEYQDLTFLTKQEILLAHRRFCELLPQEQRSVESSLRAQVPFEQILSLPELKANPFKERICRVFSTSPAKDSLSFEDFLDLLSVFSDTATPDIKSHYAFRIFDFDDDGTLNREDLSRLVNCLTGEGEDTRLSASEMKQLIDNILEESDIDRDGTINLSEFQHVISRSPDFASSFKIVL
Chain of Cytochrome P450 2C19 (Homo sapiens) (P33261 whole entry, looked up): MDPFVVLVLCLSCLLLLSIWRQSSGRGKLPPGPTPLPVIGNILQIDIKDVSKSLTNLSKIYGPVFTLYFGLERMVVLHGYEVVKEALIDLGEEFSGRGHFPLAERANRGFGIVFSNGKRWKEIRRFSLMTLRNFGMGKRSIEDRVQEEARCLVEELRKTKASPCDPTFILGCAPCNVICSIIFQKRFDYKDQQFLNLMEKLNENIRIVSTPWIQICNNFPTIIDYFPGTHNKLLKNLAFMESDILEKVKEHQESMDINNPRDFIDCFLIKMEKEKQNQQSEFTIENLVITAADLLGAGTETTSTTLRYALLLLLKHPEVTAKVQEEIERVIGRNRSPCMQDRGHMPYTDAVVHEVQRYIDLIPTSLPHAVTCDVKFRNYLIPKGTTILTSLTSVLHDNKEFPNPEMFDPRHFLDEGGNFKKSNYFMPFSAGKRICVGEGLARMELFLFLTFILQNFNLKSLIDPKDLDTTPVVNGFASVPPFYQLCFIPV
Chain of Cytochrome P450 1A2 (Homo sapiens) (P05177 whole entry, looked up): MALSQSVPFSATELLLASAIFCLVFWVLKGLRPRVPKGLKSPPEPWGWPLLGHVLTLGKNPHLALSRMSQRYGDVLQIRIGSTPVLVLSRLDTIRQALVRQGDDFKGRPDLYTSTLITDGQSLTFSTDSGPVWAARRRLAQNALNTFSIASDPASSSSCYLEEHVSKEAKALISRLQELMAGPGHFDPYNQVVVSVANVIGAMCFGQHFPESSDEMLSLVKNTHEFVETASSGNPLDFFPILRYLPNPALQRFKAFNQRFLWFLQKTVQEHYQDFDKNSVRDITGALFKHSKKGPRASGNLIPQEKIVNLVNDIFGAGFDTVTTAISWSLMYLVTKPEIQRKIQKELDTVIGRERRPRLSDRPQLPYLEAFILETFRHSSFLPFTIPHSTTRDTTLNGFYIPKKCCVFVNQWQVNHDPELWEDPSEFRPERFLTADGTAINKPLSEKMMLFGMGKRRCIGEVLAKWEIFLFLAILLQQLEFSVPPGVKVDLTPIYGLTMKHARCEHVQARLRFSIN
Chain of Ubiquitin carboxyl-terminal hydrolase 1 (Homo sapiens) (O94782 whole entry, looked up): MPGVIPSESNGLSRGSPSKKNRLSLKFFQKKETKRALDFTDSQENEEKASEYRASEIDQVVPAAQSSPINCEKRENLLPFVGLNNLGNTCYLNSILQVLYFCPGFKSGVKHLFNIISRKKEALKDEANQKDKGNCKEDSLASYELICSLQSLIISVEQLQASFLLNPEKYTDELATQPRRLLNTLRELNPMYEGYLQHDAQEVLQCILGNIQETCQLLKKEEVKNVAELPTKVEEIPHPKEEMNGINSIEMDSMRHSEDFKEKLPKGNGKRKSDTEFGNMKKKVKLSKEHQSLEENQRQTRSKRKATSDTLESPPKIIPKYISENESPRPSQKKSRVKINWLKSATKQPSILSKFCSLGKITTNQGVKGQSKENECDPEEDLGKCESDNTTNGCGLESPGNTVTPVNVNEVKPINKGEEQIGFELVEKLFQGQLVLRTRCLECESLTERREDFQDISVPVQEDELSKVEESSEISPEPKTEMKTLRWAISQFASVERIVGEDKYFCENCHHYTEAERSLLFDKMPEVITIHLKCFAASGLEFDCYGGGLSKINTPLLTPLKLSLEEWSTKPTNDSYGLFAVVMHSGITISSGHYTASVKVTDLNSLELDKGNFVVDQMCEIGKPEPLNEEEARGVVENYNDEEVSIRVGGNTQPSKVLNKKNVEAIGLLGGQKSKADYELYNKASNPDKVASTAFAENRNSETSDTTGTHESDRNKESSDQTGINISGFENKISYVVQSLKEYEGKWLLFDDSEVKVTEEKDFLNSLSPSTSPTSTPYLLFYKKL
Chain of 3',5'-cyclic-AMP phosphodiesterase 4B (Homo sapiens) (Q07343 whole entry, looked up): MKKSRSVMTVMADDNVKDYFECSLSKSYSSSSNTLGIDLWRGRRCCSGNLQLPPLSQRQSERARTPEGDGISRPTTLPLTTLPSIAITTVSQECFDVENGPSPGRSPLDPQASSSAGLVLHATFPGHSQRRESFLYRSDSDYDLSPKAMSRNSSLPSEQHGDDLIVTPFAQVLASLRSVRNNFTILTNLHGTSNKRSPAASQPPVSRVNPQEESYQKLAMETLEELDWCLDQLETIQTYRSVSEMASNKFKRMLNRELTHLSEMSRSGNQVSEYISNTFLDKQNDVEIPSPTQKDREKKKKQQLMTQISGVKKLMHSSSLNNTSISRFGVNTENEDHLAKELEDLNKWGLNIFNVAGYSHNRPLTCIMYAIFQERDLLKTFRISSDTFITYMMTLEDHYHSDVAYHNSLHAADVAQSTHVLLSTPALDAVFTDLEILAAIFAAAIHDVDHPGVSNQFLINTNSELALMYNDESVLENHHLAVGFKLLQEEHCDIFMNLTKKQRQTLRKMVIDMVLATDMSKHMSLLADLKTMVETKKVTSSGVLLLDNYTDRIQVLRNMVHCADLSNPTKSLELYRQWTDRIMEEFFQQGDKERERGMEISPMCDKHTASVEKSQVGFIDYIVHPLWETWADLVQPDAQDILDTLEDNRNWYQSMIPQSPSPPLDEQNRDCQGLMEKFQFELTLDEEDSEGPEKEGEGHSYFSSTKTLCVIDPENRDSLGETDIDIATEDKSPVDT
Chain of Cytochrome P450 3A4 (Homo sapiens) (P08684 whole entry, looked up): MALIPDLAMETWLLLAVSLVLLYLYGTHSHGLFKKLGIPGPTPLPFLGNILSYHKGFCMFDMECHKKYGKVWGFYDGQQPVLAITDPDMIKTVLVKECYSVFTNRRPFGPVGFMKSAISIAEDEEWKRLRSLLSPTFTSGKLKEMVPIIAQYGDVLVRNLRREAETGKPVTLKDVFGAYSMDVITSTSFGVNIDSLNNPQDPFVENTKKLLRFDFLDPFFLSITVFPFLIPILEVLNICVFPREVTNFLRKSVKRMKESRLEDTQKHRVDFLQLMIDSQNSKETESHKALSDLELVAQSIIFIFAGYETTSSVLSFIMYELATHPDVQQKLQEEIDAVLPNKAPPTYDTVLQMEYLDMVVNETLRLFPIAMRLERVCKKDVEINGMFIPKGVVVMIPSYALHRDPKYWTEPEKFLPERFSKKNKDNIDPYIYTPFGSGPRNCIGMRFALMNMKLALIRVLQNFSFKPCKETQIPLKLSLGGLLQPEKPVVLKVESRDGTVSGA
Chain of N-terminal Xaa-Pro-Lys N-methyltransferase 1 (Homo sapiens) (Q9BV86 whole entry, looked up): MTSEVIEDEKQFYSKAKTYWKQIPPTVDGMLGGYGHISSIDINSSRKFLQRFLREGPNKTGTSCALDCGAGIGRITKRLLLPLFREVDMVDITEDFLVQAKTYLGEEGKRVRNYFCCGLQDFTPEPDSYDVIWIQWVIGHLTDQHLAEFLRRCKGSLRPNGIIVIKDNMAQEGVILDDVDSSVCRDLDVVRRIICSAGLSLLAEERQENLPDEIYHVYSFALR

On to `COc1cccc(-c2ccc3ncnc(NCc4cccnc4)c3c2)c1`, for which the Potency was above 11.4 µM in [1]; 0.251 µM (active) in assay [2]; above 46 µM in [4]; above 46 µM in assay [5]; 0.0126 µM (active) in [9]; 2.82 µM (active) in assay [10]. Also, the Potency in assay [11] was 1.58 µM (active). For the same compound, the activity change, negative = inhibition in assay [3] was 9.62%. In addition, the outcome in [6] was inactive. Further, the Potency entry in assay [7], in [8], in assay [12], in assay [13] and in assay [14] was “inactive” throughout.
Regarding `c1cncc(CNc2ncnc3ccc(-c4ccoc4)cc23)c1`, the Potency in [2] was 0.316 µM (active); in [4] it was above 46 µM; in [5], above 46 µM; in [9], 0.0251 µM (active); in [16], 2.82 µM (active); in assay [10], 1.58 µM (active). Besides, in assay [11], the Potency is 0.794 µM (active). Besides, the activity change, negative = inhibition in assay [3] was 2.59%. Further, the activity, negative = inhibition in [15] is -13.4%. The outcome in assay [6] was inactive. In addition, the Potency result in assay [7], in [8], in assay [12], in assay [13] and in assay [14] was “inactive” in each case.
As to `Cc1nc(C)c(-c2ccc3ncnc(NCc4ncc[nH]4)c3c2)s1`, the Potency result in [13] was “inactive”. In [17], the Potency is 39.8 µM (active).
